# Assay outcomes deposited in PubChem BioAssay by National Center for Advancing Translational Sciences (NCATS).
# KCNH2 WT inh: blocks the wildtype human KCNH2 potassium channel. Q12809. hit rate 0.37% among 340,000. activity change, % at 1.84 µM. U2OS, BacMam KCNH2, thallium flux FluxOr; stronger effect = lower value. AID 720551;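 active = maximum activity change below -70%; inconclusive = maximum activity change between -70% and -50%; inactive = maximum activity change above -50%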; note: % is set by controls: 0 for no effect and ±100 for the full control effect
#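 U2OS cells transduced with wild-type KCNH2 virus are loaded with FluxOr dye for 45 min, and thallium flux is measured in kinetic reads before and after stimulation buffer. Rate constants are normalized to DMSO controls.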
# EPAC2 antagonist: EPAC2 (human) antagonism. Q8WZA2. Potency, µM (series often up to 114 µM), without a hit: top-dose activity, negative = inhibition, most hits filed as inhibitors. EPAC2 GEF exchange of Rap1B-BODIPY-GDP, fluorescence. hit rate 0.18% among 360,000; note: potency is the fitted concentration of half-maximal effect; % is set by controls: 0 for no effect and ±100 for the full control effect; nearly all actives have a fitted effect of over 45% in size
# EPAC2 ag: EPAC2 (human) agonism | Q8WZA2 | EPAC2 activation, biochemical qHTS; response scale: 100% = 6.5 mM cAMP response | hit rate 0.079% among 360,000 | Potency, µM (top dose mostly 154 µM), for inactives: top-dose activation, hits mostly activators; note: potency is the fitted concentration of half-maximal effect; nearly all actives have a fitted effect of over 50% in size
#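 EPAC2 (100 nM) mixed with Rap1B loaded with BODIPY-GDP (250 nM) plus 50 uM unlabeled GDP; compounds pinned in, 5 min RT, then read every 5 min for 30 min (ex 480, em 540 nm). Normalized to cAMP control.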
# EPAC1 antag: antagonists of human EPAC1. O95398. EPAC1 GEF assay, Rap1b-BODIPY-GDP exchange fluorescence. Potency, µM (top dose mostly 115 µM), for the others: at the top dose activity change, negative = inhibition, most hits filed as inhibitors. hit rate 0.14% among 360,000;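 note: potency is the fitted concentration of half-maximal effect; plate controls were vehicle for no effect and positive control for full effect; nearly all actives have a fitted effect of over 50% in size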
# Target sequence (O95398 whole entry, looked up): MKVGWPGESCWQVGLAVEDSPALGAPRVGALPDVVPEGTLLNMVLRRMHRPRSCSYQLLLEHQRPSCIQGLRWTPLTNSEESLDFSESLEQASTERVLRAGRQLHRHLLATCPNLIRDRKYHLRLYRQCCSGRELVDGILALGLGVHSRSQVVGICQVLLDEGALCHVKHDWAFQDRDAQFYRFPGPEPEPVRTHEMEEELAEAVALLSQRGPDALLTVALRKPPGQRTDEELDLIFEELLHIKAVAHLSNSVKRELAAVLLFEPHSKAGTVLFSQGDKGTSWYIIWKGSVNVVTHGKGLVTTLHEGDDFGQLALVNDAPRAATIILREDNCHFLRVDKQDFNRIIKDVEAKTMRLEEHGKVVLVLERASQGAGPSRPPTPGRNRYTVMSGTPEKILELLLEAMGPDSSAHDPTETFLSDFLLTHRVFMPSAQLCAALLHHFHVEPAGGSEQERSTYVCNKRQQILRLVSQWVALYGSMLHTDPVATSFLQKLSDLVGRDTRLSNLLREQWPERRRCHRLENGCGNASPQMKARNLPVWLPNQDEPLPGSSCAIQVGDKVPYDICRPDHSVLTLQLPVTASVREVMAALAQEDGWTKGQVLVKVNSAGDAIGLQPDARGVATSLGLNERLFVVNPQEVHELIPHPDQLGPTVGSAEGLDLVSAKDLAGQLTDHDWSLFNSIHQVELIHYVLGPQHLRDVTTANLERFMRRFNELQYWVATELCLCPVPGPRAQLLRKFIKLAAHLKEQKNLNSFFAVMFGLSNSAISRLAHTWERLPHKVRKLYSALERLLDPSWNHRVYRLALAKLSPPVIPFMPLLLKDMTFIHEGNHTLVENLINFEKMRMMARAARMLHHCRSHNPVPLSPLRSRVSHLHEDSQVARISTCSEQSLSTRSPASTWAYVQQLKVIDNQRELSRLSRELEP
# KCNH2 3.1 inh: inhibitors of human KCNH2 3.1 potassium channel isoform; U2OS KCNH2 3.1, thallium flux FluxOr; stronger effect = lower value; activity change, % (tested at about 1.8 µM); hit rate 0.95% among 340,000;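 active = maximum activity change below -70%; inconclusive = maximum activity change from -70% to -50%; inactive = maximum activity change above -50%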;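 note: thallium influx rate constant from kinetic fluorescence after stimulation buffer; % is set by controls: 0 for no effect and ±100 for the full control effect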
#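 FluxOr-based Tl+ influx in U2OS cells transduced with KCNH2 3.1 virus; rate constants normalized to DMSO controls.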
# EPAC1 ag: agonists of human EPAC1 | EPAC1 agonist qHTS, biochemical assay; response scale: 100% = response to 6.5 mM cAMP | Potency, µM (series often up to 154 µM), inactives show at the highest dose activation, most hits filed as activators | hit rate 0.073% among 360,000 | AID 720707; note: potency is the fitted concentration of half-maximal effect; nearly all actives have a fitted effect of over 60% in size
#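 Nucleotide exchange by EPAC1 (100 nM) on Rap1B–BODIPY-GDP (250 nM) in the presence of 50 uM GDP is tracked fluorescently at 480/540 nm over 30 min. Signals are normalized to a 6.5 mM cAMP control.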
# * = called active by the depositor; ? = inconclusive; · = no result shown; ! = a repeat was not active. Hits are enriched below; roughly 1.4% of the tested compounds scored in any of these assays. Unless noted, calls come from the whole dose curve; as a rule, active = well fitted curve in the direction sought with a large enough effect; inconclusive = small, poorly fitted or top-dose-only effect, or another doubt; inactive = no such curve, though single readings can be large; an effect the other way counts as inactive or inconclusive.
SMILES,KCNH2 WT inh,EPAC2 antagonist,EPAC2 ag,EPAC1 antag,KCNH2 3.1 inh,EPAC1 ag
Cc1ccc(C(=O)COC(=O)c2cc(=O)[nH]c3ccccc23)cc1C,1,-13%,6%,-4%,20,6%
COc1cccc(CN2CCN(C3CCN(c4cccc(C)c4C)CC3)CC2CCO)c1 (stereo not given),-1,-8%,4%,5%,-72*,1%
COc1ccc(/C=C2\SC(=O)N=C2N)cc1,-214*,3%,5%,-9%,-16,12%
Cc1nn(C)c2ncc(C(N)=O)c(Oc3ccc(Cl)cc3)c12,0,-3%,20%,-8%,-12,5%
C[C@H]1CN([C@@H](C)CO)C(=O)CCCn2cc(nn2)CO[C@@H]1CN(C)C(=O)Nc1ccc2c(c1)OCCO2,-1,9%,9%,-13%,10,-15%
O=C(COC(=O)C1CCN(c2ccc(C(F)(F)F)cn2)CC1)c1ccc(F)cc1,-44,-23%,-3%,-5%,-78*,-12%
CN(C)S(=O)(=O)c1ccc(N2CCCC2)c(C(=O)N2CCC(C(N)=O)CC2)c1,-4,-3%,8%,16%,6,9%
COC(=O)C[C@@H]1CC[C@H](NC(=O)Nc2ccc(OC)cc2)[C@@H](CO)O1,·,4%,2%,-1%,·,-2%
Cc1cc(C)c2c(n1)sc1c(-c3ccccc3)c(C#N)c(N)nc12,-244*,-3%,10%,-5%,-184*,-1%
COc1ccc(N2CCN(Cc3nc(N)nc(Nc4ccc(C)c(Cl)c4)n3)CC2)cc1,31,-6%,-3%,-6%,-73*,14%
CCN=c1scc(C)n1/N=C/c1ccc(O)c(O)c1O,-3,-2%,-6%,45µM*,-2,-14%
CCC(CC)C(=O)Oc1c(Sc2ccccc2[N+](=O)[O-])c(C)nn1C(C)(C)C,1,-15%,-7%,-18%,-46,-11%
CCOc1nc(Nc2ccc(OC)c(Cl)c2)nc(N2CCN(c3ccc(OC)cc3)CC2)n1,3,5%,1%,4%,-109*,8%
COc1ccc(C[C@H]2CN3C(=NC[C@H]3Cc3ccccc3)N2CCNC(=O)CCC2CCCCC2)cc1,-107*,4%,0%,-8%,?,0%
C/C=C\C(=O)Nc1cccc(C2=NOC3(C2)C[C@@H](C(N)=O)N(C(=O)CCCCC)C3)c1 (stereo not given in full),-85*,-2%,8%,-9%,6,-6%
NC(Cc1ccc(F)cc1)c1csc(Nc2ccc(C(=O)c3ccccc3)cc2)n1 (stereo not given),·,17%,10%,-7%,·,2%
Cc1ccc(-n2ncc3c2CCCC3NC(=O)c2csnn2)cc1C (stereo not given),-89*,3%,0%,-15%,7,-10%
Cc1ccc(S(=O)(=O)N2CCN(CC(=O)N/N=C\C(Cl)=C\c3ccccc3)CC2)cc1,-130*,-15%,10%,5%,-197*,1%
COc1ccccc1NC(=O)c1ccc(N2CC3CC(C2)c2cccc(=O)n2C3)c(NC(=O)c2ccncc2)c1 (stereo not given),-3,-8%,11%,-4%,14,3%
Cc1ccc(Cl)cc1NC(=O)C(NS(=O)(=O)c1cccs1)c1ccccc1 (stereo not given),-119*,14%,-13%,-14%,-14,-25%
CC(C)CN1CCC(=O)N([C@H](CSc2ccccc2)Cc2ccccc2)CC1,-1,-15%,14%,-9%,-101*,-19%
O=C(COC(=O)CNC(=O)c1ccccc1)NC12CC3CC(CC(C3)C1)C2,-81*,3%,7%,-4%,-5,3%
Nc1nc2ccccc2n1/N=C/c1ccc(-c2ccccc2)o1,1,-1%,-4%,-13%,-87*,6%
O=C(NCc1ccco1)c1cnn2c1NC(c1ccc(Br)cc1)CC2C(F)(F)F (stereo not given),-71*,-3%,21%,-24%,0,7%
C=C1CC2C=C(NC(C)=O)CC(C1)C2 (stereo not given),-7,10%,-4%,2%,-83*,-9%
SMILES,KCNH2 WT inh,EPAC2 antagonist,EPAC2 ag,EPAC1 antag,KCNH2 3.1 inh,EPAC1 ag
Cc1cccc(OCC(=O)Nc2nnc(S(=O)(=O)N3CCCCCC3)s2)c1,22,-13%,-4%,7%,0,-9%
CN(C)S(=O)(=O)N1C(=O)c2ccccc2C1=O,-23,-3%,9%,2%,0,-10%
C/C(=N\N=C\c1ccccc1F)c1nnn(-c2nonc2N)c1C,20,14%,0%,-8%,-71*,-5%
O=C(NCc1ccccc1)C(C1CC1)n1c(=O)c(-c2cc3ccccc3[nH]2)nc2ccccc21 (stereo not given),·,-3%,13%,-9%,·,15%
COc1ccc(C(=O)CNc2cccc(F)c2)cc1,2,13%,9%,8%,-91*,5%
O=C(NCc1ccccc1F)Nc1ccc([N+](=O)[O-])cc1,-9,21%,9%,-14%,-13,-2%
O=C(CN1C(=O)CCC1=O)Nc1nc(-c2ccccn2)cs1,4,36%,15%,12%,-117*,-14%
O=C(N/N=C\c1ccc(COc2ccc([N+](=O)[O-])cc2)o1)c1cccc(Cl)c1,2,-3%,10%,0%,-28,5%
CCN(CC)c1ccc(N=Nc2nn(C)c(C)c2[N+](=O)[O-])cc1,-125*,-8%,-28%,-15%,3,-37%
CCOc1ccccc1NC(=O)CSc1nnc(Cc2cccn2C)n1-c1ccc(F)cc1,-3,-11%,12%,0%,0,-5%
O=C(NCc1ccccc1)C(C1CC1)n1c(CSCCOc2ccccc2)nc2ccccc21 (stereo not given),·,-10%,2%,-9%,·,11%
O=C(CSc1ccc(Cl)cc1)N1CCN(c2ncc(C(F)(F)F)cc2Cl)CC1,28,-22%,13%,-22%,-124*,21%
COc1ccc(/C=C2/SC(=S)N(c3ccc(S(=O)(=O)Nc4nccs4)cc3)C2=O)cc1,10,0%,-7%,71µM*,2,7%
CC(C)OP(=O)(OC(C)C)C1(NS(=O)(=O)c2ccc(Cl)cc2)C=C(Cl)C(=O)C(Cl)=C1,15,40µM*,1%,-20%,12,-19%
Cc1cccc(C(=O)Nc2cc(S(=O)(=O)N3CCOCC3)ccc2N2CCCC2)c1,5,-26%,-2%,-4%,0,?
Cc1nn(-c2ccc(Cl)cc2)c(Cl)c1/C=N/NC(=O)c1ccc(NS(=O)(=O)c2cccs2)cc1,-7,4%,2%,-5%,5,-8%
CSc1oc(-c2ccccc2)nc1S(=O)(=O)c1ccc(F)cc1,3,7%,16%,8%,-90*,11%
C=CCn1c(=NC(=O)c2ccccc2[N+](=O)[O-])sc2cc(S(C)(=O)=O)ccc21,2,2%,1%,-4%,-3,1%
